23 compounds from ChEMBL document CHEMBL4296182, “CO-ADD screening of NIH NCI Diversity Set V” can be followed below.

The subject of one assay is Staphylococcus aureus. Nature of the assay: Antibacterial activity against Staphylococcus aureus MRSA ATCC 43300 (CO-ADD:GP_020); MIC in CAMBH media using NBS plates, by Resazurin F(560/590). The format is functional. The note with it: Concentration 20 uM, ASSAY_TEST Inhibition of Bacterial Growth, detection method Resazurin, Fluorescence (ex560/em590), MEDIA CAMHB, plate type 384well, CORNING #3640, time 18 hr.

The test system of another assay is Acinetobacter baumannii. Nature of the assay: Antibacterial activity against Acinetobacter baumannii ATCC 19606 (CO-ADD:GN_034); MIC in CAMBH media using NBS plates, by Resazurin F(560/590). The format is functional. The note with it: Concentration 20 uM, ASSAY_TEST Inhibition of Bacterial Growth, detection method Resazurin, Fluorescence (ex560/em590), MEDIA CAMHB, plate type 384well, CORNING #3640, time 18 hr. On the technique in general: The colour change of resazurin is a common sign of viable cells or microbes.

The subject of the next assay is Escherichia coli. Nature of the assay: Antibacterial activity against Escherichia coli ATCC 25922 (CO-ADD:GN_001); MIC in CAMBH media using NBS plates, by Resazurin F(560/590). The class given is functional. The note with it: Concentration 20 uM, ASSAY_TEST Inhibition of Bacterial Growth, detection method Resazurin, Fluorescence (ex560/em590), MEDIA CAMHB, plate type 384well, CORNING #3640, time 18 hr.

Another assay concerns Klebsiella pneumoniae. The following applies: Concentration 20 uM; ASSAY_TEST Inhibition of Bacterial Growth; detection method Absorption (OD600); MEDIA CAMHB; plate type 384well; NBS; CORNING #3640; time 18 hr.
For the next assay, the system named is Candida albicans. The note with it: 20 µM.
In the next assay the test system is Cryptococcus neoformans. The following applies: Concentration 20 uM; ASSAY_TEST Inhibition of Fungal Growth; detection method Resazurin; Absorption (OD600-OD570); plate type 384well; NBS; CORNING #3640.

For part of these data: Results with a measured potency or affinity are listed apart.

Regarding `Cn1c(SCc2ccccn2)nc2c1c(=O)[nH]c(=O)n2C`, the Inhibition (commonly the drop in the measured response relative to a control, in per cent) is 7.99% in the assay with Staphylococcus aureus; -7.81% with Acinetobacter baumannii; 13.96% with Escherichia coli; 9.58% in the assay on Klebsiella pneumoniae; 0.41% in the assay on Candida albicans; -8.81% with Cryptococcus neoformans.

In the case of `CCOC(=O)C(=Cc1ccc(Br)cc1)C(=O)OCC`, the Inhibition is 4.77% in the assay on Staphylococcus aureus; 8.54% in the assay with Acinetobacter baumannii; -5.6% in the assay on Escherichia coli; 28.34% in the assay on Klebsiella pneumoniae; 19% in the assay on Candida albicans; -1.07% in the assay with Cryptococcus neoformans.

As for `O=c1[nH]c(=S)c2nc(S)n(-c3ccccc3)c2[nH]1`, the Inhibition with Staphylococcus aureus is 13.04%; in the assay with Acinetobacter baumannii, 12.41%; in the assay on Escherichia coli it was 5.84%; in the assay with Klebsiella pneumoniae, 9.43%; with Candida albicans it was 0.52%; in the assay on Cryptococcus neoformans, -6.47%.

Consider `COc1cc(/N=N/c2ccccc2C(=O)O)ccc1O`, for which the Inhibition in the assay with Staphylococcus aureus was 46.16%; in the assay on Acinetobacter baumannii, -0.55%; with Escherichia coli, 0.38%; in the assay on Klebsiella pneumoniae it was 12.27%; in the assay with Candida albicans it was -1.22%; in the assay on Cryptococcus neoformans, 3.74%.

Turning to `CC(C)NC(=O)c1ccc(C(C)C)cc1`, the Inhibition in the assay on Staphylococcus aureus is 10.05%; with Acinetobacter baumannii, -9.59%; with Escherichia coli, 11.28%; with Klebsiella pneumoniae it was -3.37%; in the assay on Candida albicans, -0.32%; in the assay on Cryptococcus neoformans, -8.3%.

`CC(C)(C)CC(C)(C)n1nnnc1N`: the Inhibition was 12.74% in the assay with Staphylococcus aureus; -17.3% in the assay with Acinetobacter baumannii; 15.8% in the assay with Escherichia coli; 12.31% with Klebsiella pneumoniae; 0.83% with Candida albicans; -5.24% in the assay with Cryptococcus neoformans.

For the compound `CCOC(=O)Cc1cc(=O)[nH]n(-c2ccccc2)c1=O`, the Inhibition with Staphylococcus aureus is 5.46%; with Acinetobacter baumannii it was 4.69%; in the assay with Escherichia coli it was 13.24%; in the assay with Klebsiella pneumoniae, 12.15%; in the assay with Candida albicans, 4.43%; in the assay with Cryptococcus neoformans, -10.57%.

For the compound `O=C1CCCc2cc3c(cc21)CC1(C3)Cc2cc3c(cc2C1)C(=O)CCC3`, the Inhibition in the assay on Staphylococcus aureus was 15.97%; in the assay on Acinetobacter baumannii, -9.78%; with Escherichia coli, 9.88%; in the assay with Klebsiella pneumoniae, 10.84%; with Candida albicans, 3.32%; with Cryptococcus neoformans, -3.34%.

In the case of `C/C(=N\O)C1CC(CC(=O)O)C1(C)C` (stereo not drawn), the Inhibition was -0.7% in the assay on Staphylococcus aureus; -12.7% in the assay with Acinetobacter baumannii; 4.91% with Escherichia coli; 2.97% in the assay with Klebsiella pneumoniae; 2.15% in the assay on Candida albicans; -5.7% in the assay with Cryptococcus neoformans.

In the case of `CSc1cccc(NC(=O)OC2CCCCCCCCCCC2)c1`, the Inhibition in the assay with Staphylococcus aureus was 23.58%; in the assay with Acinetobacter baumannii, 6.29%; in the assay with Escherichia coli, 14.03%; with Klebsiella pneumoniae, 20.05%; in the assay on Candida albicans, 2.81%; in the assay on Cryptococcus neoformans it was -2.07%.

Take `c1ccc2[nH]c(-c3ccncc3)nc2c1`: the Inhibition in the assay with Staphylococcus aureus was 11.19%; in the assay with Acinetobacter baumannii, -5.55%; with Escherichia coli, 7.11%; in the assay with Klebsiella pneumoniae, 18.73%; with Candida albicans, -0.07%; in the assay with Cryptococcus neoformans, -8.67%.

With `O=[N+]([O-])c1cccnc1Oc1cccnc1`, the Inhibition was 16.25% with Staphylococcus aureus; -14.38% in the assay on Acinetobacter baumannii; 11.2% with Escherichia coli; 9.34% in the assay with Klebsiella pneumoniae; -2.59% in the assay on Candida albicans; -10.27% in the assay on Cryptococcus neoformans.

As for `COc1cc(S(N)(=O)=O)c(OC)cc1N`, the Inhibition in the assay with Staphylococcus aureus was 4.84%; in the assay on Acinetobacter baumannii, -10.8%; in the assay on Escherichia coli, 11.54%; with Klebsiella pneumoniae it was 5.18%; with Candida albicans, 1.19%; with Cryptococcus neoformans it was -0.85%.

Take `Cc1c(C(C)(C(=O)O)c2c(C)n(C)c3ccccc23)c2ccccc2n1C`: the Inhibition is 11.46% in the assay with Staphylococcus aureus; 7.57% in the assay with Acinetobacter baumannii; 2.78% in the assay with Escherichia coli; 3.48% in the assay on Klebsiella pneumoniae; 9.04% in the assay on Candida albicans; -5.48% in the assay on Cryptococcus neoformans.

In the case of `CCc1noc2cc(-c3ccccc3)n(C)c(=O)c12`, the Inhibition is -11.16% in the assay with Staphylococcus aureus; 2.9% with Acinetobacter baumannii; -6.9% in the assay with Escherichia coli; 8.09% in the assay with Klebsiella pneumoniae; 1.75% with Candida albicans; -7.67% with Cryptococcus neoformans.

With `O=C(CC1(O)CCCCC1)OC1CCCC1`, the Inhibition in the assay with Staphylococcus aureus was -23.97%; in the assay on Acinetobacter baumannii it was 3.29%; in the assay on Escherichia coli, -15.82%; in the assay on Klebsiella pneumoniae it was -7.74%; with Candida albicans, 2.66%; with Cryptococcus neoformans, 30.45%.

For the compound `O=C(c1ccccc1)c1ccc(Sc2ccc([N+](=O)[O-])cc2)cc1`, the Inhibition in the assay on Staphylococcus aureus is 11.06%; in the assay with Acinetobacter baumannii, -8.42%; with Escherichia coli, 1.44%; in the assay on Klebsiella pneumoniae, 19.14%; in the assay on Candida albicans, 2.18%; with Cryptococcus neoformans, -2.51%.

In the case of `CC(=O)n1cc(C2CC(=O)OC3=C2CC(=O)C(C)(C)C3)c2ccccc21` (stereo not drawn), the Inhibition in the assay with Staphylococcus aureus was 13.95%; in the assay with Acinetobacter baumannii it was 4.13%; with Escherichia coli, 1.01%; in the assay on Klebsiella pneumoniae, 11.94%; in the assay on Candida albicans, 2.8%; in the assay with Cryptococcus neoformans it was -0.61%.

In the case of `Oc1ccc(/C=C\c2cnccn2)cc1`, the Inhibition is 3.99% with Staphylococcus aureus; -7.27% in the assay on Acinetobacter baumannii; 16.94% in the assay with Escherichia coli; 16.23% in the assay on Klebsiella pneumoniae; 1.24% in the assay on Candida albicans; -11.21% in the assay with Cryptococcus neoformans.

In the case of `Clc1cc2c(c(CSc3nc4ccccc4n4cccc34)c1)OCOC2`, the Inhibition was 18.29% in the assay with Staphylococcus aureus; 11.44% in the assay on Acinetobacter baumannii; -3.64% in the assay on Escherichia coli; 3.77% in the assay on Klebsiella pneumoniae; 0.34% with Candida albicans; 2.56% in the assay with Cryptococcus neoformans.

With `COc1ccccc1N1C(=O)CC(Sc2ccccc2N)C1=O` (stereo not drawn), the Inhibition is 13.62% with Staphylococcus aureus; 1.84% with Acinetobacter baumannii; 10.06% in the assay with Escherichia coli; 1.73% in the assay with Klebsiella pneumoniae; 0.29% with Candida albicans; -6.31% with Cryptococcus neoformans.

Consider `Cn1ncc2c(Nc3ccc(Br)cc3)nc(Nc3ccc(Br)cc3)nc21`, for which the Inhibition in the assay on Staphylococcus aureus is 3.19%; in the assay on Acinetobacter baumannii, -7.92%; in the assay on Escherichia coli, 12.54%; with Klebsiella pneumoniae, 2.31%; in the assay with Candida albicans it was -0.11%; in the assay on Cryptococcus neoformans, -3.38%.

For the compound `O=C(O)CCN1c2ccccc2Sc2ccccc21`, the Inhibition in the assay on Staphylococcus aureus is 8.2%; in the assay with Acinetobacter baumannii, -9.93%; in the assay with Escherichia coli it was 16.66%; in the assay with Klebsiella pneumoniae it was 14.48%; in the assay on Candida albicans, 16.7%; with Cryptococcus neoformans, -15.83%.
